Measurements as given in PubChem BioAssay (NCATS).
Records with an inconclusive call do not appear. Calls of active or inactive are those of the source. Calls come from the whole dose curve; as a rule, active = well fitted cell-killing curve with a large enough effect; inconclusive = small, poorly fitted or top-dose-only effect, or effect the other way; inactive = flat fitted curve, though single readings scatter.

Experiments:
Assay in all cases: Primary qHTS to identify gynecologic anti-cancer compounds using libraries of approved drugs and bioactive compounds (AID 1345084); note: nearly all actives have a fitted effect of over 55% in size
Details in all cases: Gynecologic cancer cell panel viability, ATPlite luminescence, 48 h; series mostly up to 57.5 µM
PA-1 = system: PA-1
Procedure, shortened: (§1)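 Five-concentration response, 48 h; readout is ATP-driven luciferase luminescence.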

SKOV3 = system: SKOV3
Procedure, shortened: as §1

Tov-21-G = system: Tov-21-G
Procedure, shortened: as §1

Tov112D = system: Tov112D
Procedure, shortened: as §1

Measured: Potency

C=CCc1ccc(OC(C)Cc2ccc(OC)c(OC)c2)c(OC)c1 (stereo not given)
inactive: PA-1 | SKOV3 | Tov-21-G | Tov112D

C[C@@H]1CC[C@]2(C(=O)O)CC[C@]3(C)C(=CCC4[C@@]5(C)CC[C@H](O)[C@](C)(C(=O)O)C5CC[C@]43C)C2[C@]1(C)O (stereo not given in full)
inactive: PA-1 | SKOV3 | Tov-21-G | Tov112D

COc1ccc(-c2csc(NC(=O)[C@H]3CCCCN3S(=O)(=O)c3ccc(C)cc3)n2)cc1
inactive: PA-1 | SKOV3 | Tov-21-G | Tov112D

CNC(=O)[C@@H](c1ccccc1)N1CCc2cc(OC)c(OC)cc2[C@@H]1CCc1ccc(C(F)(F)F)cc1
inactive: PA-1 | SKOV3 | Tov-21-G | Tov112D

O=C(O)C1=CO[C@@H](O[C@@H]2O[C@H](CO)[C@@H](O)[C@H](O)[C@H]2O)[C@@H]2C(CO)=CC[C@H]12
inactive: PA-1 | SKOV3 | Tov-21-G | Tov112D

CC(=O)C1=C(O)C=C2Oc3c(C(C)=O)c(O)c(C)c(O)c3[C@]2(C)C1=O
inactive: PA-1 | SKOV3 | Tov-21-G | Tov112D

CC(=O)OC1C(OC(=O)c2ccccc2)C2C(C)(C)CCC(OC(C)=O)C2(C)C23CCC(C)(C2)C(=O)CC13 (stereo not given)
inactive: PA-1 | SKOV3 | Tov-21-G | Tov112D

CC1(C)SCCN(S(=O)(=O)c2ccc(Oc3ccncc3)cc2)[C@H]1C(=O)NO
inactive: PA-1 | SKOV3 | Tov-21-G | Tov112D

O=C1Cc2c([nH]c3ccc(Br)cc23)-c2ncccc2N1
inactive: PA-1 | SKOV3 | Tov-21-G | Tov112D

CN(C)S(=O)(=O)c1ccc(NC(=S)N2CCC(C(O)(c3ccccc3)c3ccccc3)CC2)cc1
inactive: PA-1 | SKOV3 | Tov-21-G | Tov112D
